The record followed here is PubChem BioAssay (NCI).

Some test systems named below: HCT-15 colon; HT29 colon; SNB-75 CNS; SNB-19 CNS; PC-3 prostate; SK-MEL-5 melanoma; UACC-62 melanoma; SK-MEL-28 melanoma; LOX IMVI melanoma; U251 CNS.
Common to all, as to experiment: NCI-60 one-dose screen, 48 h (100 = growth as untreated, 0 = no growth, -100 = all killed)
What all share (settings): 10 µM unless noted

The panel holds about 83,000 compounds, 20% with a hit somewhere; the sample as a whole holds those more often.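 Negative percent growth values reflect cell death: -40 means 40% of the cells present at the start died, and -100 means all died.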 A number with no mark means an inactive call. Activity calls are given as the source filed them. The calls were made as follows: active = growth percent below 10; inactive = the rest.

With `CSc1nc(NCc2ccccc2)c(C#N)c(-c2cccc([N+](=O)[O-])c2)n1`, the growth with HCT-15 colon is 95.9%; in the assay on HT29 colon, 103%; in the assay on SNB-75 CNS, 68.2%; in the assay with SNB-19 CNS, 94.9%; with PC-3 prostate it was 94.5%; in the assay with SK-MEL-5 melanoma it was 100%. Besides, the growth was 79% with UACC-62 melanoma and 102% with SK-MEL-28 melanoma.
Consider `O=C1CC(=NCC(=O)n2c(-c3ccccc3)nc3ccccc32)NN1`, for which the growth with HCT-15 colon is 99.1%; with HT29 colon, 108%; in the assay on SNB-75 CNS, 66.6%; in the assay on SNB-19 CNS it was 97.7%; in the assay with PC-3 prostate, 99.2%; in the assay on SK-MEL-5 melanoma, 96.6%. Also, the growth is 94.9% with UACC-62 melanoma and 118% with SK-MEL-28 melanoma.
Regarding `COc1ccc(-c2nc3ccc(-c4nc5ccc(N6CCN(C)CC6)cc5[nH]4)cc3[nH]2)cc1OC`, the growth is 91% with HCT-15 colon; 49.4% in the assay with HT29 colon; 54% with SNB-75 CNS; 90.3% in the assay on SNB-19 CNS; 62.8% in the assay with PC-3 prostate; 26.3% with SK-MEL-5 melanoma. In addition, the growth in the assay on UACC-62 melanoma was 19.2%; in the assay with LOX IMVI melanoma, 43.9%; with SK-MEL-28 melanoma, 39%.
`COc1cc(-c2nc3cc(Cl)c(Cl)cc3[nH]2)ccc1OCC(=O)N=Nc1c(O)[nH]c2ccccc12`: the growth in the assay on HCT-15 colon was 64.4%; with HT29 colon, -23.1% (active); in the assay on SNB-75 CNS it was -90% (active); with U251 CNS, -92% (active); with PC-3 prostate it was -59.3% (active); with UACC-62 melanoma, -93.9% (active). Moreover, the growth in the assay with LOX IMVI melanoma is -100% (active); in the assay on SK-MEL-28 melanoma, -93.4% (active).
In the case of `COc1cc2nc(N3CCCC3)nc(NCc3ccccc3)c2cc1OC`, the growth with HCT-15 colon is 6.07% (active); in the assay with HT29 colon, 18.7%; in the assay with SNB-75 CNS, 69.1%; in the assay with SNB-19 CNS, 95.6%; in the assay with PC-3 prostate, 67.2%; in the assay on SK-MEL-5 melanoma, 67.8%. In addition, the values for the growth in the assay with UACC-62 melanoma, with LOX IMVI melanoma and in the assay on SK-MEL-28 melanoma were 97.3%, 10% and 57%, respectively.
As for `COc1cccc(-c2nc3sccn3c2-c2ccnc(NCCCNS(=O)(=O)c3cccc(Cl)c3)c2)c1`, the growth was 28.7% with HCT-15 colon; 54.5% with HT29 colon; 51.8% in the assay with SNB-75 CNS; 66.3% in the assay with SNB-19 CNS; 21.7% in the assay with PC-3 prostate; -12.5% (active) in the assay on SK-MEL-5 melanoma. The growth is -7.03% (active) in the assay on UACC-62 melanoma, 35.6% in the assay on LOX IMVI melanoma and 67.4% in the assay on SK-MEL-28 melanoma.
In the case of `O=C(/C=C/c1cccc([N+](=O)[O-])c1)c1ccc(O)c(CN2CCN(c3cc4c(cc3F)c(=O)c(C(=O)O)cn4C3CC3)CC2)c1`, the growth was -40.1% (active) in the assay with HCT-15 colon; -23.6% (active) in the assay with HT29 colon; 31.1% with SNB-75 CNS; 47.2% in the assay with SNB-19 CNS; 18.4% in the assay on PC-3 prostate; 46.1% with SK-MEL-5 melanoma. Moreover, the growth in the assay with UACC-62 melanoma was 53%; with SK-MEL-28 melanoma, 46.4%.
In the case of `COc1cc(C=Nc2oc(-c3ccccc3)c(-c3ccccc3)c2C#N)cc(CN2CCCCC2)c1O`, the growth with HCT-15 colon was 95.4%; in the assay with HT29 colon, 102%; with SNB-75 CNS, 66.6%; in the assay on SNB-19 CNS, 98.6%; in the assay on PC-3 prostate, 93.2%; in the assay with SK-MEL-5 melanoma, 98.4%. The growth in the assay with UACC-62 melanoma is 88.4%; with LOX IMVI melanoma it was 87.7%; in the assay with SK-MEL-28 melanoma it was 110%.
As to `C=CC(=O)Nc1cccc(-c2nc(SC)nc(Nc3cccc(OC)c3)c2C#N)c1`, the growth with HCT-15 colon is 52.5%; with HT29 colon, 56.9%; in the assay on SNB-75 CNS it was 18%; with PC-3 prostate it was 53.1%; with SK-MEL-5 melanoma, 77%; in the assay with UACC-62 melanoma it was 78.1%. Further, the growth in the assay on LOX IMVI melanoma was 72.1%; in the assay with SK-MEL-28 melanoma it was 87%.
For the compound `CN(C)S(=O)(=O)c1cccc(-c2nc3sc4c(c3c(=O)[nH]2)CCCC4)c1`, the growth with HCT-15 colon is 115%; in the assay on HT29 colon it was 19.5%; in the assay with SNB-75 CNS, -12.3% (active); in the assay with U251 CNS, 1.85% (active); in the assay with SK-MEL-5 melanoma, 77.3%; with UACC-62 melanoma, 71.1%. Besides, the results for the growth with LOX IMVI melanoma and in the assay on SK-MEL-28 melanoma were 174% and 82.2%, respectively.
Regarding `Cc1ccc(C2Oc3ccccc3C3CC(c4cccs4)=NN32)cc1` (stereo unspecified), the growth is 100% in the assay on HCT-15 colon; 109% in the assay with HT29 colon; 81.7% in the assay on SNB-75 CNS; 92.5% with U251 CNS; 96.3% in the assay on SK-MEL-5 melanoma; 96.2% with UACC-62 melanoma. In addition, the growth in the assay on LOX IMVI melanoma was 94.4%; in the assay on SK-MEL-28 melanoma it was 103%.
Take `COc1ccc(CN2c3ccccc3Oc3ccccc32)cc1O`: the growth in the assay with HCT-15 colon is 28.1%; with HT29 colon it was 72.7%; in the assay on SNB-75 CNS, 27.4%; with U251 CNS, 24%; with PC-3 prostate, 31.4%; in the assay with LOX IMVI melanoma, 39.5%.
`O=C(Cn1cccc(Nc2ccccc2)c1=O)Nc1ccccc1`: the growth was 101% in the assay on HCT-15 colon; 106% in the assay with HT29 colon; 84.9% with SNB-75 CNS; 97.8% in the assay on U251 CNS; 97.3% in the assay with PC-3 prostate; 93.6% with UACC-62 melanoma. For the same compound, the growth in the assay on SK-MEL-28 melanoma is 104%.
As for `N#CCCN=Nc1c(O)[nH]c2ccc([N+](=O)[O-])cc12`, the growth in the assay with HCT-15 colon is 102%; in the assay with HT29 colon, 101%; with SNB-75 CNS, 70.5%; with PC-3 prostate, 99.7%; in the assay with SK-MEL-5 melanoma it was 99.2%; with UACC-62 melanoma, 93.2%. Further, the growth in the assay on LOX IMVI melanoma was 90.3%; with SK-MEL-28 melanoma it was 112%.
Take `COc1cccc(-c2nc3sccn3c2-c2ccnc(NCCNS(=O)(=O)c3ccccc3)c2)c1`: the growth in the assay on HCT-15 colon is 11.8%; with HT29 colon, 23.6%; in the assay with SNB-75 CNS, 15.2%; with PC-3 prostate it was 11.3%; in the assay on SK-MEL-5 melanoma, -39.3% (active); in the assay on UACC-62 melanoma, -31.3% (active). For the same compound, the figures for the growth in the assay on LOX IMVI melanoma and in the assay with SK-MEL-28 melanoma were 24% and 50%, respectively.
